We go through 13 compounds from PubChem BioAssay (NCATS).

Molecules are shown by their SMILES. Results filed as inconclusive are left out. The source made the active and inactive calls. Unless noted, calls follow the shape of the dose curve; as a rule, active = well fitted curve in the direction sought with a large enough effect; inconclusive = small, poorly fitted or top-dose-only effect, or another doubt; inactive = no such curve, though single readings can be large; an effect the other way counts as inactive or inconclusive.

A short description of test [1]: Confirmation and Secondary Assay for Modulators of Hemoglobin Beta Chain Splicing at IVS2 654 locus (AID 910).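 Also: HeLa cells stably carrying EGFP split by mutant beta-globin IVS2-654 intron; per-well total GFP intensity by laser scanning cytometry after 2-day treatment.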 To be noted: HeLa EGFP-654 splicing reporter, GFP fluorescence, 48 h; series mostly up to 38.3 µM. A digest of the protocol:
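Readout: per-well total peak green fluorescence (488 nm ex, 500–520 nm em) from objects 5–250 µm, reflecting correct splicing of an EGFP-654 reporter. Compounds were applied for 2 days at 37 °C to overnight-plated HeLa EGFP-654 cells; controls were DMSO and 500 nM IVS2-654 PNA.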

Test [2] can be described thus: Confirmation and Secondary Assay for Modulators of Hemoglobin Beta Chain Splicing at IVS2 705 locus (AID 930). The settings on record: HeLa EGFP-705 splicing reporter, GFP fluorescence, 48 h; series mostly up to 38.3 µM. A digest of the protocol: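 HeLa cells stably carrying EGFP interrupted by mutant beta-globin IVS2-705 intron (CMV-driven) were seeded at 500 cells/well, treated next day with compound for 2 days at 37C; corrected splicing restores EGFP, read as total peak GFP intensity per well.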

The subject of another test is CP194. The test is described as follows: qHTS profiling for inhibitors of Plasmodium falciparum proliferation (AID 504749). Also: nearly all actives have a fitted effect of over 60% in size. Also: potency is read from the fitted curve at half-maximal effect. The settings on record: P. falciparum in erythrocytes, SYBR Green DNA, 72 h; series mostly up to 28.7 µM. Put shortly: (§1)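 SYBR Green fluorescence of parasite DNA, read after lysis and overnight dark incubation, measured growth over 72 h in erythrocyte culture at 0.3% parasitemia and 2.5% hematocrit. Data normalised to DMSO and 0.29 uM artemisinin, with plate-drift correction.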
(In general: Quantitative high-throughput screening tests each substance at several concentrations.)

The next test has as its system CP215. Described as above. To be noted: P. falciparum in erythrocytes, SYBR Green DNA, 72 h; series mostly up to 28.7 µM. A digest of the protocol: as §1
Another test deals with CP268. The test is described as above. The settings on record: P. falciparum in erythrocytes, SYBR Green DNA, 72 h; series mostly up to 28.7 µM. Put shortly: as §1
The test system of another test is CP291. The test is described as above. To be noted: P. falciparum in erythrocytes, SYBR Green DNA, 72 h; series mostly up to 28.7 µM. Put shortly: as §1
The subject of another test is CP297. Described as above. The settings on record: P. falciparum in erythrocytes, SYBR Green DNA, 72 h; series mostly up to 28.7 µM. A digest of the protocol: as §1
For a further test, the system named is CP305. The test is described as above. The settings on record: P. falciparum in erythrocytes, SYBR Green DNA, 72 h; series mostly up to 28.7 µM. A digest of the protocol:
as §1

A further test relates to ECU. Described as above. The settings on record: P. falciparum in erythrocytes, SYBR Green DNA, 72 h; series mostly up to 28.7 µM. Put shortly:
as §1

In the next test the test system is TAB109. The test is described as above. The settings on record: P. falciparum in erythrocytes, SYBR Green DNA, 72 h; series mostly up to 28.7 µM. Put shortly:
as §1

For test [3], the target named is DNA dC->dU-editing enzyme APOBEC-3G (Homo sapiens) (UniProt Q9HC16). The test is described as follows: qHTS for inhibitors of Vif-A3G interactions: Validation (AID 588379). The settings on record: Vif-A3G protein interaction assay; series mostly up to 46.1 µM. Put shortly:
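Yellow fluorescence (Ex 488, Em 500-530) of Vif-coexpressing HeLa A3G-eYFP cells, scanned by Acumen cytometer, reports blocked A3G degradation. Cells plated at 700/well overnight at 37 deg C before compound addition, then a further overnight compound incubation at 37 deg C.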

Test [4] is described as follows: qHTS Assay for Identification of Small Molecule Antagonists for NFkB Signaling Pathway (AID 895; active = well fitted inhibition curve with a large enough effect in the signal ratio, with a control signal flat, not every such curve was filed as active; the % refers to the signal ratio; also: potency is read from the fitted curve at half-maximal effect). The settings on record: NFkB beta-lactamase reporter cells, FRET ratio 460/530, stimulated with 10 pM TNF alpha; series mostly up to 38.3 µM. Put shortly: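 Beta-lactamase reporter read-out (460 and 530 nm emission ratio, 405 nm excitation, 2 hrs substrate loading RT) after 5 hr stimulation with 10 pM TNF alpha in compound-treated NFkB-bla ME-180 cells in low-serum medium.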

The target of test [5] is Muscarinic acetylcholine receptor M1 (Rattus norvegicus) (UniProt P08482). The test is described as follows: qHTS Assay for Antagonists of Acetylcholine Muscarinic M1 Receptor: Kinetic Measurement of Intracellular Calcium Response (AID 943).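 Also: Fluo-4 calcium signal as peak divided by basal fluorescence over 4 min; nearly all actives have a fitted effect of over 75% in size.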 The settings on record: M1-expressing cells, kinetic intracellular calcium fluorescence; series mostly up to 35.3 µM. A digest of the protocol: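 Antagonism is measured as inhibition of the carbachol-evoked calcium rise in CHO cells transfected with rat M1. Cells are dye-loaded, exposed to compound for 10 min, then stimulated with 100 nM carbachol (EC80).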
Muscarinic acetylcholine receptor M1 (Rattus norvegicus), sequence (P08482 whole entry, looked up): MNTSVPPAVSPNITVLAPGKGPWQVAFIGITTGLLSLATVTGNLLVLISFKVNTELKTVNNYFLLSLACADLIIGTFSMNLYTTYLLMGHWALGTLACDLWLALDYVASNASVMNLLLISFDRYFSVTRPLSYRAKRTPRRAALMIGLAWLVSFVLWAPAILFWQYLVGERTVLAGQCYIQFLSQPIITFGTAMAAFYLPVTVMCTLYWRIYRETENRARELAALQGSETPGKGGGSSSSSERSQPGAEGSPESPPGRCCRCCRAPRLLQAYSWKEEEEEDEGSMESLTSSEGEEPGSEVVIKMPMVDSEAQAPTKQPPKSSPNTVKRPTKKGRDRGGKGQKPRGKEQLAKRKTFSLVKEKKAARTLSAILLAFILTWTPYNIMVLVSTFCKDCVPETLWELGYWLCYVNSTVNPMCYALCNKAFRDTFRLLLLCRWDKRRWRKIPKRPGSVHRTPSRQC

DNA dC->dU-editing enzyme APOBEC-3G (Homo sapiens), sequence (Q9HC16 whole entry, looked up): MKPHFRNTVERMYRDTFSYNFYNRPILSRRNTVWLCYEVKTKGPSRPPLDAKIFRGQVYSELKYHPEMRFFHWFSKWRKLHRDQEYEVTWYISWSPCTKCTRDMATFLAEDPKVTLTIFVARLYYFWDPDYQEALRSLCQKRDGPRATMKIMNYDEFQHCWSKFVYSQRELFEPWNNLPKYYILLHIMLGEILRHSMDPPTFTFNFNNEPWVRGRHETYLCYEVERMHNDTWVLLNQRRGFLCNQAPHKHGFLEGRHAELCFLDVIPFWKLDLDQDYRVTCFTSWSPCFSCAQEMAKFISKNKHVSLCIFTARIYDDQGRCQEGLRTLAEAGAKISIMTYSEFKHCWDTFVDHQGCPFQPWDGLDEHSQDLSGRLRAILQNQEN

Regarding `Cc1cccc(CNc2ncnc3ccc(-c4ccc(C(=O)N(C)C)cc4)cc23)c1`, the compound was classed as inactive in test [1] and in [2].
For `OC[C@H](S)CS`, the Potency entry in the test with CP194 and in the test with CP215 was “inactive” each time.
`Cc1cccc(CNc2nc(-c3cccnc3)nc3ccccc23)c1`: the outcome in test [1] and in test [2] was inactive.
Turning to `O=C(O)[C@@H](S)[C@H](S)C(=O)O`, the Potency in the test on CP194 is 15.1 µM (active); in the test with CP215, 9.53 µM (active); in the test with CP268, 13.5 µM (active); in the test on CP291, 12 µM (active); in the test on CP297 it was 15.1 µM (active); in the test with CP305 it was 7.57 µM (active). Further, the Potency is 11.2 µM (active) in the test on ECU and 5.62 µM (active) in the test with TAB109.
In the case of `N[C@H](COP(=O)(O)O)C(=O)O`, the Potency result in the test on CP194, in the test with CP215, in the test with CP268, in the test with CP291, with CP297 and with CP305 was “inactive” throughout. For the same compound, the Potency result in the test with ECU and with TAB109 was “inactive” in each case.
As to `COc1cc2nc(N(C)CCCNC(=O)[C@@H]3CCCO3)nc(N)c2cc1OC`, the Potency entry in the test with CP194, with CP268, in the test with CP291, with CP297, in the test on CP305 and in the test on ECU was “inactive” each time. Also, in the test on TAB109, the Potency entry was “inactive”.
Regarding `CC(=O)N1CCN(c2ccc(OC[C@@H]3CO[C@@](Cn4ccnc4)(c4ccc(Cl)cc4Cl)O3)cc2)CC1`, the Potency result with CP291 and in the test on CP297 was “inactive” each time.
`C[N+]1(C)[C@@H]2CC(OC(=O)[C@@H](CO)c3ccccc3)C[C@@H]1[C@H]1O[C@H]12` (stereo partly drawn): the Potency entry in the test with CP268, with CP291, in the test with CP297, with CP305, in the test on ECU and in the test with TAB109 was “inactive” in each case.
Regarding `Oc1ccc([C@@H]2CNCCc3c2cc(O)c(O)c3Cl)cc1`, the compound was called inactive in test [3].
For the compound `OC[C@@H]1NC[C@@H](O)[C@H]1O`, the Potency entry in test [4] is “inactive”.
Regarding `C[C@H]1CN(S(=O)(=O)c2cccc3cnccc23)CCN1`, the Potency in test [4] is 2.82 µM (active). Besides, the Potency entry in [5] is “inactive”.
Consider `CC(C)C[C@H](NC(=O)[C@@H](O)[C@@H](N)Cc1ccccc1)C(=O)O`, for which, in test [4], the Potency is 1.58 µM (active).
Still for that read-out and setting: under `Cc1ccccc1N1CCN(S(=O)(=O)C[C@@]23CC[C@H](C[C@H]2NC(=O)[C@@H](N)CCS(C)(=O)=O)C3(C)C)CC1` stands “inactive”.
